Assay outcomes (PubChem)
NPSR antagonist – neuropeptide S receptor (human) antagonism, cAMP; Q6W5P4; CHO-NPSR cells, cAMP TR-FRET, antagonist mode; Potency, µM (highest dose often 38.3 µM), for inactives: at the top dose activity change, negative = inhibition, usual class: inhibitors; hit rate 1% among 220,000; AID 1461; also: potency is read from the fitted curve at half-maximal effect; % is scaled to controls: 0 for no effect and ±100 for the full control effect; nearly all actives have a fitted effect of over 50% in size
ALOX12 inhib – inhibitors of human 12-lipoxygenase (ALOX12); P18054; purified 12-hLO, xylenol orange hydroperoxide absorbance; Potency, µM (doses to about 57.1 µM), inactives show at the highest dose activity change, negative = inhibition, actives largely listed as inhibitors; hit rate 0.12% among 150,000; AID 1452; also: potency is read from the fitted curve at half-maximal effect; % is scaled to controls: 0 for no effect and ±100 for the full control effect; nearly all actives have a fitted effect of over 55% in size
Target sequence (P18054 whole entry, looked up): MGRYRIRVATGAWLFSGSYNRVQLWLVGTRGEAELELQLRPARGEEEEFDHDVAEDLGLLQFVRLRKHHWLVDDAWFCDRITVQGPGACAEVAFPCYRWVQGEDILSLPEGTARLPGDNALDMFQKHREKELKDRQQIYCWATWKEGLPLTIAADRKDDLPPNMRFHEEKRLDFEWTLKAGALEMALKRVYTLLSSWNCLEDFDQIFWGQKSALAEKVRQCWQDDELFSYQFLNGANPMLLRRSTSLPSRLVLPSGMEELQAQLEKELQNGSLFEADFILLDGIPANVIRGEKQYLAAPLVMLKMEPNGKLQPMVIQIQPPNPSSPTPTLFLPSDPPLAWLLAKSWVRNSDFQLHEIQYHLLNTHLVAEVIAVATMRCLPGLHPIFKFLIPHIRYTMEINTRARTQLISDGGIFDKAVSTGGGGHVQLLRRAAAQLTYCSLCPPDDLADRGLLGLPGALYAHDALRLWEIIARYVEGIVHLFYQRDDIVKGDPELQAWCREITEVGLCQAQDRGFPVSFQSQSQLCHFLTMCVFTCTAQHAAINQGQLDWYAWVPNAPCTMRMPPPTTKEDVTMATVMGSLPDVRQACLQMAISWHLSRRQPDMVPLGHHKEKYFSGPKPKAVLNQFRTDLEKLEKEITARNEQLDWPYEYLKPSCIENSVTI
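Xylenol orange chromogenic assay: hydroperoxide from 12hLO oxidises Fe(II), giving red-shifted Fe(III)-XO absorbance. Conditions: 150 nM enzyme, 40 uM arachidonic acid, 25 mM Hepes pH 7.0, 0.01% Triton X-100, 30 min, room temperature.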
IMPase inh – cell-permeable inhibitors of inositol monophosphatase (IMPase); P97697; CHO-M1 cells, IP1 accumulation, HTRF TR-FRET ratio; inhibition (IP1 accumulation), % at 46.1 µM; 120,000 tested, under 10 active; AID 901; active = well fitted curve in the direction sought with a large enough effect in the signal ratio, not every such curve was filed as active; inconclusive = small, poorly fitted or top-dose-only effect, or a change in a side signal; inactive = no such curve, though single readings can be large or run the other way; the % refers to the signal ratio;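 also: cells stimulated with carbachol in lithium chloride buffer; plate controls were DMSO basal wells for no effect and reference inhibitor wells for full effect; higher means more IMPase inhibition seen as more IP1 and lower FRET ratio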
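In this qHTS, compounds (final up to 46 uM) act on CHO-M1 cells that are then activated through the M1 receptor with carbachol, in pH 7.4 buffer containing 50 mM LiCl, for 30 min. IP1 accumulation is quantified by the IP-One immunoassay.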
HTT ATP protect – Huntington cell model cytoprotection by ATP luminescence | PC12 HTT-Q103 induced, cytoprotection, ATP luminescence, 40 h | Potency, µM (highest dose often 56.4 µM), without a hit: cytoprotection (ATP increase), usual class: activators | hit rate 0.14% among 230,000 | AID 1471; also: potency is read from the fitted curve at half-maximal effect; % of control where 0% means no effect; nearly all actives have a fitted effect of over 45% in size
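Huntington model: PC12 line, ecdysone-inducible HTTQ103 exon1–GFP, tebufenozide 100 nM. Test articles in a dose series. Endpoint luminescence from cellular ATP.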
PNC inhibitor – blocks assembly of the perinucleolar compartment; hit rate 3.1% among 140,000; PC3M PTB-GFP, PNC prevalence imaging, 16 h; stronger effect = lower value; AID 2417; activity change (PNC), negative = inhibition, % at 10 µM;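 active = readout at or below -70, meaning at least 70% loss of cells showing the perinucleolar compartment, a nuclear body marking cancer cells; inconclusive = readout between -30 and a set limit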;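 also: plate controls were DMSO wells for no effect and camptothecin positive control wells for full effect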
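Compounds are pinned in duplicate onto adhered PC3M cells stably expressing GFP-tagged PTB and incubated 16 h at 37 C. Cells are then fixed, nuclei stained with Hoechst, and PNC-positive cells counted.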
HttQ103 aggreg – inhibitors of mutant huntingtin aggregate formation in PC12 cells; PC12 HttQ103-GFP aggregates, Acumen cytometry, 40 h; Potency, µM (highest dose often 46.1 µM), inactives show at the highest dose activity change, negative = inhibition, usual class: inhibitors; hit rate 1.1% among 220,000; also: potency is read from the fitted curve at half-maximal effect; % is scaled to controls: 0 for no effect and ±100 for the full control effect; nearly all actives have a fitted effect of over 60% in size
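Inducible Q103 Huntingtin exon 1–GFP PC12 line, 1500 cells/well in phenol red free DMEM with 5% equine and 5% calf serum. Tebufenozide 100 nM induced expression; compounds titrated; aggregates quantified by cytometry.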
* marks the source's active call; other numbers are inactive results; ? = inconclusive; nt = not tested or not shown; [ ] = remark or other dose. The list is not random: actives were taken first. Their share in the collection is about 3.3%. Unless noted, calls follow the shape of the dose curve; as a rule, active = well fitted curve in the direction sought with a large enough effect; inconclusive = small, poorly fitted or top-dose-only effect, or another doubt; inactive = no such curve, though single readings can be large; an effect the other way counts as inactive or inconclusive.

SMILES	NPSR antagonist	ALOX12 inhib	IMPase inh	HTT ATP protect	PNC inhibitor	HttQ103 aggreg
COc1ccc(-n2nc3cc(C)c(NC(=O)Cc4ccc(Cl)cc4)cc3n2)cc1	nt	nt	2	nt	nt	nt
CC(c1ccco1)N(C(=O)c1ccccc1NS(=O)(=O)c1cccc([N+](=O)[O-])c1)c1ccccn1 (stereo not drawn)	3%	2%	nt	24%[10 µM]	-102*	?
CCCCCCN=C(C)c1ccccc1O	-18%	nt	nt	3%[10 µM]	nt	-11%[9.22 µM]
COc1ccc(OCCn2c(NC(=O)c3ccco3)nc3ccccc32)cc1	-21%[46.1 µM]	-5%	7	17%	20	10µM*
O=C(Cc1ccc(F)cc1)N/N=C/c1ccccn1	7%	-5%	nt	-12%[10 µM]	-113*	-18%
C#CC(=O)N(c1cccc(OC)c1)C(C(=O)NC1CCCC1)c1cccs1 (stereo not drawn)	4µM*	-4%	23	-7%	4	22%
N=c1ccn(Cc2ccc(Cl)cc2Cl)cc1	1%[46.1 µM]	1%	11	-39%	34	7.1µM*
Cc1ccc(S(=O)(=O)/N=C2/C=C(Sc3ncn[nH]3)C(=O)c3ccccc32)c(C)c1	-33%	?	nt	-19%[10 µM]	17	5µM*
COc1ccc(-c2nn(-c3ccccc3)cc2C(=O)Nc2nccs2)cc1	-24%[46.1 µM]	2%	1	-40%	-22	18µM*
COc1ccc(C2SCCN2C(=S)Nc2cccc(Cl)c2)cc1 (stereo not drawn)	-33%	?	nt	-16%[10 µM]	-102*	?
COC(=O)C1C(O)CC[C@H]2CN3CCc4c([nH]c5ccccc45)C3C[C@H]12 (stereo partly drawn)	nt	-1%	nt	nt	nt	nt
COc1ccccc1NC(=O)CSc1nnnn1Cc1ccccc1	-24%[46.1 µM]	-5%	4	8%	?	4%
CCCCNC(=O)/C(C#N)=C/c1cccnc1	15%	0%	nt	20%[10 µM]	-106*	6%
O=C(Nc1nnc(C2CC2)s1)c1cc(-c2ccccc2)nn1-c1ccccc1	?	1%	1	-4%[10 µM]	-81*	?
CC(C)Cn1c(N)c(C(=O)COC(=O)c2ccc3c(c2)OCCO3)c(=O)n(C)c1=O	-8%[46.1 µM]	1%	5	-12%	?	?
CCCC[n+]1c(C)sc2cc(OC)ccc21	-6%	nt	nt	-3%[10 µM]	nt	6%[9.22 µM]
O=C(Nc1cc(C(F)(F)F)ccc1N1CCCC1)c1cccnc1	10%[46.1 µM]	0%	-6	16%	-89*	5%
COc1ccc2c(-c3ccccc3)cc(SC(C)C(N)=O)nc2c1 (stereo not drawn)	?	nt	nt	1%	nt	13%
C=C(C)OC(C)=O	nt	-5%	nt	0%	nt	nt
CN(C)CCCNS(=O)(=O)c1ccc(Oc2ncc(C(F)(F)F)cc2Cl)cc1	-9%[46.1 µM]	5%	-5[1.84 µM]	-3%[10 µM]	26	22µM*
CC(C)(C)c1nnc(NC(=O)CCn2cnc3ccccc3c2=O)s1	7%	nt	nt	nt	nt	nt
CC(NC(=O)CCN1C(=O)c2ccccc2C1=O)c1ccc2c(c1)CCCC2 (stereo not drawn)	-22%	-3%	nt	nt	-113*	3%
Cc1ccc(C(C)C)c(OCCn2cc(C(=O)c3ccco3)c3ccccc32)c1	nt	nt	3	nt	nt	nt
Cc1cc(OCC(=O)N(Cc2ccc(N(C)C)cc2)C2CCS(=O)(=O)C2)cc(C)c1Cl (stereo not drawn)	nt	nt	-5	nt	nt	nt
Cc1[nH]n(-c2ccccc2)c(=O)c1/C=N/NC(=O)c1cccc([N+](=O)[O-])c1	-4%[46.1 µM]	-1%	4	-64%[10 µM]	30	5.6µM*
CC1CCCCN1S(=O)(=O)c1ccc(C(=O)Nc2sccc2C(N)=O)cc1 (stereo not drawn)	1.6µM*	0%	8	24%[10 µM]	?	?
Cc1ccc(NC(=S)NCC(C)CSc2ccc(Cl)cc2)cc1 (stereo not drawn)	-15%	nt	nt	-167%	nt	25µM*
COC1=NS(=O)(=O)c2ccccc21	11%	-3%	nt	23%[10 µM]	?	-2%
